# Bioassay records deposited in PubChem BioAssay by Johns Hopkins Ion Channel Center.
# KCNQ2 pot – potentiators of rat KCNQ2 potassium channel. Potassium voltage-gated channel subfamily KQT member 2 (Rattus norvegicus), O88943. CHO-K1 KCNQ2, FluxOR thallium flux fluorescence; stronger effect = higher value. B-score at 10 µM. actives 0.54% (n = 310,000). AID 2239, 2010;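 active = fluorescence ratio B-score at least 3 SD of library B-scores, with initial fluorescence B-score within 3 of them, cut at about 5.3 in these data; same plate scores as AID 2156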;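 also: B-score of peak minus minimum over baseline fluorescence ratio after K+ and Tl+ stimulus; positive B-score means potentiation of KCNQ2 with more thallium influx and brighter signal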
# Target sequence (O88943 whole entry, looked up): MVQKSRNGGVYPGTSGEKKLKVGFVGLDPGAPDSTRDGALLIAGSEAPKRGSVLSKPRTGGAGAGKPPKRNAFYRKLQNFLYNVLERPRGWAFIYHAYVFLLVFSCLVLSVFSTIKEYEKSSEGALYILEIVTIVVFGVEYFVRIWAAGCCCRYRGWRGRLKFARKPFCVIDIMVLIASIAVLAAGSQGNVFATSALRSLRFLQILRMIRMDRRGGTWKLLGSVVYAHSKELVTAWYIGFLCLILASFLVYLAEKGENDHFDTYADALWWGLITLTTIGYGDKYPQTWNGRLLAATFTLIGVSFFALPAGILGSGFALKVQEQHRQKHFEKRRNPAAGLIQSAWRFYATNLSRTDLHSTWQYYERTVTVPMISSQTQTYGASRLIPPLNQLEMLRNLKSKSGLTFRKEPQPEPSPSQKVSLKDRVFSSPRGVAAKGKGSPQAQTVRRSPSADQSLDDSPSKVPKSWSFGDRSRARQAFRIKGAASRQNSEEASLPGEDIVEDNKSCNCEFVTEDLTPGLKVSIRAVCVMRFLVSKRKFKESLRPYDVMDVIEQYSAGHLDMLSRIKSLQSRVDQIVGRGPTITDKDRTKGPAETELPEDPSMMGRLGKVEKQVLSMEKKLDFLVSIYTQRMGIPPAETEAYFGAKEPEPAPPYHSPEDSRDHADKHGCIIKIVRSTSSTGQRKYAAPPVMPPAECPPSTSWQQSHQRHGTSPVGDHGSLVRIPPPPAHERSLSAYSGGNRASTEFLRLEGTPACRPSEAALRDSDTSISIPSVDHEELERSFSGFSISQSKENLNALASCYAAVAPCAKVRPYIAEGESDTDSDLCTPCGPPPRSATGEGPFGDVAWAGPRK
# KCNQ2 inh – rat KCNQ2 potassium channel inhibitors, primary screen, cell-based, CHO-K1, FluxOR thallium flux, B-score; 20 min; stronger effect = lower value; B-score at 10 µM; actives 1.1% (n = 310,000);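 active = fluorescence ratio B-score at most minus 3 library SDs, with starting brightness B-score within 2 library SDs, cut at about -5.5 in these data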
# The depositor's hits bear a star; i = inactive; nt = no result shown. The list is not random: actives were taken first. Their share in the collection is about 1.6%.
SMILES,KCNQ2 pot,KCNQ2 inh
COc1ccc(/C=N\Nc2ncc(F)c(N3CCOCC3)n2)cc1OC,0.98,i
O=C(CCNS(=O)(=O)c1ccc(Br)cc1)N1CCN(c2ccccc2O)CC1,nt,i
O=C1c2ccc(-c3ccc4c(c3)C(=O)N(CCO)C4=O)cc2C(=O)N1CCO,2.4,i
Cc1ccc(OCC(=O)Nc2ccccc2N2CCCC2)c(C)c1,-5.6,-5.6*
Cc1cccc(C)c1OCC(=O)NCc1ccccc1,-6.4,-6.4*
Cc1ccc2[nH]cc(S(=O)(=O)c3ccc(C)c(C)c3)c(=O)c2c1,0.37,i
N#Cc1c(Cl)cccc1Oc1ccc(S(=O)(=O)Nc2ccccc2)cc1,0.95,i
O=[N+]([O-])c1ccc(C(O)CSC(=S)N2CCCCC2)cc1 (stereo not given),0.14,i
O=C(CN1C(=O)NC2(CCCC2)C1=O)OCCOc1ccc(Cl)cc1,nt,i
O=C(NCCc1ccccc1C(F)(F)F)C1CCC(=O)N(CCCN2CCCC2=O)C1 (stereo not given),nt,i
CC(C(=O)Nc1cccc([N+](=O)[O-])c1)N1C(=O)NC2(CCCC2)C1=O (stereo not given),0.54,i
Cc1ccc(S(=O)(=O)N(C)c2ccccc2C(=O)Nc2c(F)cccc2F)cc1,-5.9,-5.9*
Cc1cccc(C)c1NC(=O)c1c(-c2ccccc2)noc1C,-5.7,-5.7*
CC(C)CCNC(=S)Nc1ccc([N+](=O)[O-])cc1,14*,i
Cc1ccc(S(=O)(=O)NCc2c(-c3ccccc3)noc2C)cc1,nt,i
C=CCC1(CC=C)CCCN1C(=O)C1CCC(=O)N(CCc2ccccc2)C1 (stereo not given),nt,i
Cc1ccc(S(=O)(=O)NCCC(=O)N2CC(C)OC(C)C2)cc1C (stereo not given),1.5,i
COc1ccccc1N1CCN(/N=C/c2cccc(OC)c2OC)CC1,-7.3,-7.3*
O=C(NCc1ccccc1)NC1(C(=O)N2CCN3CCCC3C2)CCCCC1 (stereo not given),1.6,i
N#CC1=C(SCC(=O)c2ccccc2)NC2=C(C(=O)CCC2)C1c1ccco1 (stereo not given),1.6,i
Cc1cc2ccccc2n1CCNC(=O)Cc1ccccc1,nt,i
O=C(CSc1nc(N2CCCCC2)nc(N2CCCCC2)n1)N1CCc2ccccc21,14*,i
COC(=O)/C(=C1/Oc2ccc(C)cc2S1)C(F)(F)F,2.2,i
O=C(NC1CCSC1=O)C1CC(=O)N(c2ccc(F)cc2)C1 (stereo not given),nt,i
CCN(CC)S(=O)(=O)c1ccc(N2CCCCC2)c(NC(=O)/C=C/c2cc(OC)c(OC)c(OC)c2)c1,-6.4,-6.4*
SMILES,KCNQ2 pot,KCNQ2 inh
O=C(COc1ccc2c(c1)oc(=O)c1ccccc12)NCCCN1CCOCC1,1.8,i
O=C(NC1CCCC1)c1cc(COc2ccc3ncccc3c2)on1,3,i
Cc1ccc(NS(=O)(=O)c2cccc(C(=O)NNC(=O)c3ccco3)c2)c(C)c1,nt,i
Cc1ccnc(NS(=O)(=O)c2ccc(NC(=O)c3cc(=O)c4ccccc4o3)cc2)n1,nt,i
COc1cc(NC(=O)Cn2c(=O)n(-c3cccc(C)c3)c(=O)c3c(C)c(C)sc32)cc(OC)c1,nt,i
COc1ccc(C(=O)Nn2c(C)nc3ccccc3c2=O)c(OC)c1,nt,i
O=C1CC2(CCN(C(=O)C3CC(=O)N(c4ccccc4)C3)CC2)Oc2ccccc21 (stereo not given),0.72,i
CC1(C)Cc2cccc(OCC(=O)N3CCN(c4ccccc4Cl)CC3)c2O1,-6.2,-6.2*
O=C(O)c1ccc(CN2C(=O)c3cccc4c([N+](=O)[O-])ccc(c34)C2=O)cc1,-8.6,-8.6*
CCc1ccc(OCC(=O)NNC(=S)NC(=O)C2CCCCC2)c(Br)c1,nt,i
Cc1cc(Cl)ccc1OCC(=O)N1CCCN(C(=O)COc2ccc(Cl)cc2C)CC1,nt,i
COc1ccc2cc(C#N)c(SCC(=O)NNC(=O)Cc3ccccc3)nc2c1,-6.2,-6.2*
O=C(CCCC(=O)OCC(Cl)=C(Cl)Cl)Nc1ccc(F)cc1,9.2*,i
CC(C)[C@H](NC(=O)C1CC(=O)N(c2ccc3c(c2)OCCO3)C1)C(=O)NC1CCCC1 (stereo not given in full),nt,i
CCOC(=O)CCSc1nc(C)cc(C(F)(F)F)c1C#N,-5.7,-5.7*
CCCCN1C(=O)C2Cc3c([nH]c4ccccc34)CN2C1=S (stereo not given),-5.6,-5.6*
O/N=C(/c1ccccc1)c1cc2cc(Br)cc(Br)c2o1,nt,i
C=CCOc1ccc(/C=C/C(=O)OCC(=O)Nc2c(C)n(C)n(-c3ccccc3)c2=O)cc1,0.81,i
O=C(Nc1ccc(C(=O)O)cc1)/C(=C\c1ccco1)NC(=O)c1ccco1,0.26,i
O=c1[nH]c(COc2ccccc2)nc2ccccc12,nt,i
CN(CC(=O)Nc1ccccc1-c1ccccc1)Cc1ccccc1Cl,-6.3,-6.3*
